HT1080 IDH1KD tx – qHTS for induction of synthetic lethality in tumor cells producing 2HG: qHTS for the HT-1080-IDH1KD cell line; HT-1080 IDH1 knockdown viability, ATP luminescence, 48 h; Potency, µM (series often up to 46.1 µM), for inactives: at the highest dose activity, negative = toxicity, most hits filed as cytotoxic; actives 2% (n = 360,000); AID 686971, 2013;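 also: 0% = DMSO wells and -100% = cell-free medium wells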
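Knockdown cells (IDH1KD HT-1080) received compounds 2 h after plating at 750 cells/well and were kept 48 h at 37 °C in 5% FBS RPMI. A CellTiter-Glo luminescence read gave % activity for curve fitting.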
HT1080NT lethal – qHTS for induction of synthetic lethality in tumor cells producing 2HG: qHTS for the HT-1080-NT fibrosarcoma cell line; HT-1080-NT fibrosarcoma viability, CellTiter-Glo ATP luminescence, 48 h; Potency, µM (series often up to 46.1 µM), without a hit: top-dose activity, negative = less viability, most hits filed as cytotoxic; actives 1.6% (n = 360,000);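 also: NT is the 2HG producing partner of a matched IDH1 knockdown line; 0% = DMSO-treated cells and -100% = media-only wells without cells; nearly all actives have a fitted effect of over 55% in size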
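A 48-hour cytotoxicity screen used HT-1080-NT cells plated 2 hours before compound delivery. ATP-based CellTiter-Glo luminescence measured viability, normalized to DMSO and no-cell controls.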
KB-V1 cytotox – qHTS assay for MDR1-selective chemotherapeutics: Primary screen using the drug-selected MDR subline cells KB-V1. KB-V1 MDR cells viability, CellTiter-Glo, 72 h. Potency, µM (top dose mostly 46.1 µM), usual class: cytotoxic. actives 3.4% (n = 400,000); also: nearly all actives have a fitted effect of over 60% in size
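Luminescent ATP read-out (CellTiter-Glo, 10 min) measures survival of drug-selected KB-V1 MDR cells after 72 h, 37 degrees C compound exposure. Medium: phenol-red-free DMEM, 10% FBS. Values from fitted concentration-response curves.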
KB-3-1 tox – qHTS assay for MDR1-selective chemotherapeutics: Primary screen using the parental adenocarcinoma cell KB-3-1; KB-3-1 viability, CellTiter-Glo ATP luminescence, 72 h; Potency, µM (series often up to 46.1 µM), actives largely listed as cytotoxic; actives 1.4% (n = 400,000); also: nearly all actives have a fitted effect of over 60% in size
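Cytotoxicity measured as CellTiter-Glo luminescence after 72 h at 37 C. Compound titrations were pinned onto drug-naive KB-3-1 parental adenocarcinoma cells grown in DMEM with 10% FBS, and normalized data fitted to concentration-response curves.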
* = called active by the depositor; i = inactive; ? = inconclusive; . = no result given; ! = repeats disagree; [ ] = remark or other dose. Compounds with a hit are over-represented: about 5.7% of the library has one in this group of screens. Calls follow the shape of the dose curve; as a rule, active = well fitted curve in the direction sought with a large enough effect; inconclusive = small, poorly fitted or top-dose-only effect, or another doubt; inactive = no such curve, though single readings can be large; an effect the other way counts as inactive or inconclusive. Unless noted, % is scaled to controls: 0 for no effect and ±100 for the full control effect; potency is read from the fitted curve at half-maximal effect.

SMILES | HT1080 IDH1KD tx | HT1080NT lethal | KB-V1 cytotox | KB-3-1 tox
COC(=O)C(C)Sc1nnc2cc(C)c3cc(C)cc(C)c3n12 (stereo not drawn) | . | . | i | i
O=C(Nc1ccc(Br)cc1)c1cccn1-c1ncc(C(F)(F)F)cc1Cl | 11µM* | ? | i | i
CCOC(=O)c1sc(NC(=O)CSc2n[nH]c(-c3ccncc3)n2)c(C#N)c1C | ? | ? | i | ?
CCOC(=O)c1cc(C)n(CCc2ccccc2)c1C | 11% | 27% | i | i
CCOc1ccc(S(=O)(=O)N2CCCC(C(=O)Nc3ccccc3)C2)cc1 (stereo not drawn) | 1% | 8% | 10µM* | i
CCN1CCN(CCC(=O)Nc2ccc(Br)c(C)c2)CC1 | -15% | 1% | i | i
CC1(C(=O)NCC2CCOCC2)Cc2c(-c3cccc(C(F)(F)F)c3)ccnc2O1 (stereo not drawn) | 3.7µM* | ? | ? | ?
CCc1ccc(CN(Cc2cn[nH]c2-c2ccc(OC)cc2)C(=O)Nc2ccc(Br)cc2)cc1 | . | . | i | i
NC(=O)c1c(NC(=O)CS(=O)(=O)c2ccc(Cl)cc2)sc2c1CCCC2 | . | . | ? | i
Cc1ccc(S(=O)(=O)Nc2ccc(Cl)cn2)cc1 | 4% | 3% | i | i
c1ccc(-[n+]2nc(Nc3cccc4ccccc34)sc2-c2c3ccccc3cc3ccccc23)cc1 | 8.2µM* | 3.7µM* | i | i
COc1ccc(N=c2nc(-c3ccc(C)cc3)n(-c3ccccc3)s2)cc1 | . | . | i | ?
O=C(Nc1ccc(Cl)c(Cl)c1)Nc1ccc(N2CCCC2)c(S(=O)(=O)Nc2ccccc2Cl)c1 | 13µM* | ? | 23µM* | 5.2µM*
COc1ccc(-c2sc3ccc(N4CCOCC4)cc3c2-c2ccc(O)cc2)cc1 | 4% | -1% | ? | i
COc1cc(C(=O)Oc2ccccc2/C=N/NC(=O)c2ccc(Cl)cc2)cc(OC)c1OC | ? | ? | ? | 5.2µM*
FC(F)(F)c1cc(Oc2ccccc2)nc(-c2ccccn2)n1 | -29% | ? | 15µM* | ?
CCOc1ccc(CNC(=O)C2Cc3ccccc3N2C(=O)CC)cc1OC (stereo not drawn) | . | . | i | i
Cc1cccc(NNC(=S)Nc2ccccc2)c1 | -20% | -16% | i | i
CCc1ccc(-n2c(=O)c3c(C)c(C)sc3n(CC(=O)NCc3ccc(C)cc3)c2=O)cc1 | . | . | i | i
Cc1cccc(C)c1NC(=O)CN(C)CC(=O)Nc1ccc(F)c(Cl)c1 | -17% | -2% | 15µM* | i
Nc1nc(Cl)nc2c1ncn2C1CC(O)C(CO)O1 (stereo not drawn) | ? | ? | ? | 8.2µM*
Cc1ccc(-c2ccc(C3C(C#N)=C(N)Oc4n[nH]c(C)c43)o2)cc1 (stereo not drawn) | -15% | -20% | 26µM* | i
CCOC(=O)Cc1csc(/N=C/c2c(O)n(-c3ccc(C)c(C)c3)c(=O)c3ccccc23)n1 | 22% | 6% | 10µM* | ?
COc1ccc(CN(Cc2ccccc2)C(=O)COC(C)=O)cc1COc1ccc(NC(C)=O)cc1 | -23% | -14% | . | .
Cc1cnc(NC(=O)CSc2ccccc2)s1 | 0% | 4% | i | i
SMILES | HT1080 IDH1KD tx | HT1080NT lethal | KB-V1 cytotox | KB-3-1 tox
c1ccc(CNc2ncnc3c2cnn3Cc2ccccc2)cc1 | 7.9µM* | 7.9µM* | ? | ?
CCOc1ccccc1C(=O)Nc1cc(OC)ccc1OC | ? | 12% | 15µM* | i
COc1ccc(-c2csc(NC(=S)NC(=O)c3ccc4ccccc4c3)n2)cc1OC | 6% | 15% | ? | ?
O=C(NNC(=O)c1cccc(S(=O)(=O)N2CCN(c3ccccc3)CC2)c1)c1ccc(Cl)cc1 | 14% | 1% | 16µM* | i
O=C(Nc1ncc(Br)s1)C(Cc1ccccc1)n1cccc1 (stereo not drawn) | -26% | 26µM* | i | i
Cc1ccc(S(=O)(=O)N2CCN(C(=O)COC(=O)Cc3c(F)cccc3Cl)CC2)c(C)c1 | 1% | -1% | i | i
FC(F)(F)c1cc(Cc2nc3ccccc3n2C(CCc2ccccc2)c2nc3ccccc3[nH]2)cc(C(F)(F)F)c1 (stereo not drawn) | ? | 21µM* | ? | i
Oc1ccc(C[C@H]2CNC(=S)N2C[C@H]2CCCN2C[C@H](Cc2ccccc2)N2C[C@H](Cc3ccc(O)cc3)N(CC3CCCCCC3)C2=S)cc1 | 18µM* | 29µM* | i | ?
O=C(O)c1ccc([N+](=O)[O-])cc1-c1cc([N+](=O)[O-])ccc1C(=O)O | 7% | -1% | i | i
CCCCOc1ccc(C(=O)Nc2onc3c2CCCC3)cc1 | . | . | i | i
COc1ccc(S(=O)(=O)N2CCC(C)CC2)cc1N(C)S(=O)(=O)c1ccccc1 | 6% | 6% | . | .
CCOc1cc(NC(=S)Nc2cccc(C)c2)c(OCC)cc1NC(=O)CC(C)C | -5% | ? | 3.3µM* | i
COc1cc(CN(C(=O)c2ccc(OC(C)C)cc2)c2ccccn2)cc(OC)c1OC | . | . | i | i
CCC(C)(C)n1nnnc1CN(Cc1cc2cc(OC)ccc2[nH]c1=O)C1CCCC1 | -25% | -19% | 18µM* | i
CCOC(=O)c1c(NC(=O)C(NCCN(C)C)c2ccccc2)sc2c1CCCC2 (stereo not drawn) | 18µM* | ? | i | ?
O=c1c2ccccc2nc(SCCN2CCCCC2)n1CCc1ccccc1 | 15µM* | ? | i | i
COc1cc(NC(=O)Cn2ncc(Cl)c(Cl)c2=O)c(C)cc1[N+](=O)[O-] | 2.6µM* | 7.3µM* | i | i
COc1ccc2c(C)c(CCC(=O)NCCc3ccc(OC)c(OC)c3)c(=O)oc2c1 | . | . | i | i
O=C1NC(Cc2ccc(O)cc2)c2nc3cc(F)c(F)cc3c(=O)n2-c2ncccc21 (stereo not drawn) | 21µM* | ? | i | i
CCn1c(=O)c(C(=O)NNC(=O)c2ccccc2F)c(O)c2ccccc21 | -25% | ? | 10µM* | 15µM*
CC(=O)Nc1ccc2ccccc2c1 | 14% | -1% | i | i
CCOC(=O)c1c(NC(=O)CSc2nc3c(c(=O)n(C)c(=O)n3C)n2CC)sc(C)c1C | -3% | 18% | 9.2µM* | i
Cc1csc(NC(=O)c2nc(-c3ccccc3)n(-c3ccccc3)n2)n1 | 14% | 4% | 10µM* | ?
Brc1ccc(C2Nc3cccc4cccc(c34)N2)cc1 | -16% | -13% | i | i
CC(C)(C)n1nc(-c2ccc(Cl)cc2)c2c(N)ncnc21 | ? | -20% | 21µM* | ?
Cc1ccc(S(=O)(=O)N2CCc3cc(C(=O)N(C)Cc4ccccc4)ccc32)cc1 | . | . | ? | i
COc1cc(C2CC(=O)Nc3c2c(=O)n(C)c2ncnn32)cc(OC)c1OC (stereo not drawn) | . | . | i | i

Compound activity from PubChem.
